In PubChem BioAssay (EPA / NIEHS):
Inconclusive results are not listed. The source made the active and inactive calls. Rule for the calls: active = hit-call score of the fitted dose curve at least 0.9, where 1 is the maximum; inconclusive = response in the unintended direction; inactive = score below 0.9.

Target: Oxysterols receptor LXR-beta (Homo sapiens) (UniProt P55055)
Experiment: ATG_LXRb_TRANS: Attagene TRANS-FACTORIAL HepG2 Assay for human Liver X Receptor beta (LXRb) (AID 2282981)
Conditions: HepG2 Attagene TRANS GAL4-LXRb reporter, mRNA
Procedure: ATG_TRANS is a cell-based, multiplexed-readout assay that uses HepG2, a human liver cell line, with measurements taken at 24 hours after chemical dosing in a 24-well plate.ATG_LXRb_TRANS is one of 30 assay component(s) measured or calculated from the ATG_TRANS assay. It is designed to make measurements of mRNA induction, a form of inducible reporter, as detected with fluorescence intensity signals by Reverse transcription polymerase chain reaction (RT-PCR) and Capillary electrophoresis technology.Data from the assay component ATG_LXRb_TRANS was analyzed into 1 assay endpoint. This assay endpoint, ATG_LXRb_TRANS, was analyzed in the positive analysis fitting direction relative to DMSO as the negative control and baseline of activity. Using a type of inducible reporter, measures of mRNA for gain-of-signal activity can be used to understand the reporter gene at the transcription factor-level as they relate to the gene NR1H2. Furthermore, this assay endpoint can be referred to as a primary readout, because this assay has produced multiple assay endpoints where this one serves a reporter gene function. To generalize the intended target to other relatable targets, this assay endpoint is annotated to the nuclear receptor intended target family, where the subfamily is non-steroidal.
Human liver HepG2 cells are transiently transfected with multiple reporter transcription units (MRTUs) in 6-well plates using FuGene 6 reagent (Roche; 3 ml FuGene/1 mg DNA). The MRTU constructs are regulated by a cis-regulating element (promoter). […] A major difference between the CIS and TRANS system is that in CIS activities of endogenous TFs are measured, whereas the TRANS assay evaluates changes in activities of exogenous, chimeric NR-Gal4 proteins. […] At the end of 24 hour incubation, total RNA was isolated using TriZol reagent (Invitrogen). The isolated RNA is then reverse-transcribed using oligo(dT) primer and Mo-MLV reverse transcriptase (Invitrogen) with DNAse I (Ambion) treatment for 30 min. The one-tenth of the produced cDNA was amplified by PCR using Taq DNA polymerase (Invitrogen) and two reporter sequence-specific primers. The PCR products were fluorescently labeled by primer extension with 6-arboxyfluorescein (6-FAM) 5'-labeled reporter sequence-specific primer (2 min at 95 C, 20 s at 68 C and 10 min at 72 C) and these products were digested with 5U of HpaI (New England Biolabs) for 2h at 37 C. The fragments were purified using Qiaquick PCR columns (Qiagen), analyzed on an ABI 3130xL genetic analyzer (Applied Biosystems) with peak positions identified by using a set of X-rhodamine (ROX)-labeled MapMarker1000 molecular weight standards (BioVentures). The raw capillary electrophoresis data was processed using Attagraph software (Attagene).

Chain of Oxysterols receptor LXR-beta (Homo sapiens) (P55055 whole entry, looked up): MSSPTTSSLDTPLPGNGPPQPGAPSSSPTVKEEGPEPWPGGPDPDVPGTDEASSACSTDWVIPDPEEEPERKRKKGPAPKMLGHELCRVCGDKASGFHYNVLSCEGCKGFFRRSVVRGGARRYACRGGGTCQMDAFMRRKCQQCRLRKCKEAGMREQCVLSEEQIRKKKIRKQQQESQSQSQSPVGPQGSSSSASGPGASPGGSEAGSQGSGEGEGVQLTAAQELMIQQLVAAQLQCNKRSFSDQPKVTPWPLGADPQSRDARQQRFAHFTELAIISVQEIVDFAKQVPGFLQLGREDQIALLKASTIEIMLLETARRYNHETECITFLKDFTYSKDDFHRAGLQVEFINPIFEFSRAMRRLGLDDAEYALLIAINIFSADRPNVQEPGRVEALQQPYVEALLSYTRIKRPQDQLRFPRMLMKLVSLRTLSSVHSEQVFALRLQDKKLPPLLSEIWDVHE

SMILES	outcome	AC50
O=C1CCCO1	inactive	
c1ccc2c(c1)oc1ccccc12	inactive	
O=[N+]([O-])C(Br)(CO)CO		9.14 nM (active)
Nc1ccc(Cl)cc1N	inactive	
CCCSC(=O)N(CCC)CCC	inactive	
Clc1ccc(C(c2ccc(Cl)cc2)C(Cl)(Cl)Cl)cc1	inactive	
CN(C)C(=O)Nc1ccc(Cl)cc1	inactive	
CCC(C)c1ccc(O)cc1 (centres undefined)	inactive	
Nc1ccc([N+](=O)[O-])cc1	inactive	
OCCCBr	inactive	
CO[C@@H]1[C@H](OC(=O)NC(=O)CCl)CC[C@]2(CO2)[C@H]1[C@@]1(C)O[C@@H]1CC=C(C)C	inactive	
CN(C)[C@@H]1C(=O)C(C(N)=O)=C(O)[C@@]2(O)C(=O)C3=C(O)c4c(O)cccc4[C@@](C)(O)[C@H]3C[C@@H]12	inactive	
CC(C)(OOC(C)(C)c1ccccc1)c1ccccc1	inactive	
CCN(CC)CCO	inactive	
O=C(O)C1C2CCC(O2)C1C(=O)O (centres undefined)	inactive	
N#CC(Br)Br	inactive	
Nc1ccc(N=Nc2ccccc2)cc1	inactive	
OCCCl	inactive	
Clc1ccc(C(c2ccc(Cl)cc2)C(Cl)Cl)cc1	inactive	
Brc1ccc(Oc2ccccc2)cc1	inactive	

SMILES	outcome	AC50
C1=Cc2cccc3cccc1c23	inactive	
ClC1=C(Cl)C2(Cl)C3C(Cl)C=CC3C1(Cl)C2(Cl)Cl (centres undefined)	inactive	
CCC12COCN1COC2	inactive	
Clc1ccc(Cl)c(Cl)c1	inactive	
Oc1ccccc1Cl	inactive	
ClCCOCCCl	inactive	
C[N+](C)(C)CC1CO1 (centres undefined)	inactive	
OCCOCCO	inactive	
CCC[CH2][Sn]([Cl])([CH2]CCC)[CH2]CCC	inactive	
C[C@]12C=CC3=C4CCC(=O)C=C4CC[C@H]3[C@@H]1CC[C@@H]2O	inactive	
CNC(=O)Oc1cccc2c1OC(C)(C)C2	inactive	
Cc1cc(N=Nc2ccccc2C)ccc1N	inactive	
COC(=O)Nc1nc2ccccc2[nH]1	inactive	
O=P(OCCCl)(OCCCl)OCCCl	inactive	
CC(O)CCO (centres undefined)	inactive	
CCCCC(CC)COC(=O)c1ccc(C(=O)OCC(CC)CCCC)c(C(=O)OCC(CC)CCCC)c1 (centres undefined)	inactive	
CCNS(=O)(=O)C(F)(F)C(F)(F)C(F)(F)C(F)(F)C(F)(F)C(F)(F)C(F)(F)C(F)(F)F	inactive	
CC(C)(C)OOC(=O)c1ccccc1	inactive	
